# TMEM16A act: activators or potentiators of mouse TMEM16A chloride channel | Q8BHY3 | HEK293 TMEM16A/YFP-H148Q/I152L, iodide quench fluorescence; hits give low values | B-score at 10 µM | 340,000 compounds, 0.3% hits | AID 623877;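 active = fluorescence-ratio B-score plate-corrected deviation score at least 3 library SD below zero, with starting fluorescence score within 5 deviations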;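 also: channel opened by trigger with iodide after compound preincubation; score built on the fluorescence ratio of max minus min over baseline; more negative score means more quench and so TMEM16A activation or potentiation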
# CHT inh: inhibits the human high affinity choline transporter | B-score at 10 µM | AID 488975 | CHT-expressing cells, membrane potential dye, choline response; hits give low values | Q9GZV3 | 310,000 compounds, 0.86% hits;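 active = B-score over 3 SD under the library average, and starting fluorescence ratio not unusually high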;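 also: choline stimulus applied at its EC90 after an EC20 pre-addition; B-score computed on integrated fluorescence ratio after choline addition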
# ANO1 block: inhibitors of mouse TMEM16A calcium-activated chloride channel | 310,000 compounds, 1.2% hits | normalized B-score (activity score, 25-100; higher = stronger inhibition) at 10 µM | Q8BHY3 | AID 588511 | HEK293 TMEM16A/YFP iodide influx fluorescence, ionomycin;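 active = ratio plate-corrected score three or more library SD toward inhibition, starting fluorescence score within five deviations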;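 also: score derived from kinetic fluorescence span divided by baseline fluorescence per well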
# PHOSPHO1 block: PHOSPHO1 (human) inhibition; Q8TCT1; recombinant PHOSPHO1, absorbance phosphatase assay; inhibition, % at 13.3 µM; 290,000 compounds, 1.1% hits; AID 1565; in the data active = inhibition above about 60%
# Target sequence (Q8TCT1 whole entry, looked up): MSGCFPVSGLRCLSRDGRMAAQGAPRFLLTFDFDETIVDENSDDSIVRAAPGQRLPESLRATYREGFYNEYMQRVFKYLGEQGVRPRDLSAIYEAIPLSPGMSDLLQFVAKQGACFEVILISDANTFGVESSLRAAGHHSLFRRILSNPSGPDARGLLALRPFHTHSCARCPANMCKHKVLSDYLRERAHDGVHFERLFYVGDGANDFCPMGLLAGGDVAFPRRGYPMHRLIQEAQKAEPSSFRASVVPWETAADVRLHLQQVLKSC
# HDAC3 inhib: blocks human histone deacetylase 3. O15379. recombinant HDAC3, fluorogenic peptide/trypsin coupled, fluorescence. inhibition, % at 8.3 µM. 320,000 compounds, 0.15% hits. AID 2718; in the data active = inhibition above about 26%, passing the limit was not always enough; inconclusive = no clear call, values can overlap the other calls
# CHT allo act: allosterically activates the human high affinity choline transporter | B-score at 10 µM | Q9GZV3 | CHT-expressing cells, membrane potential dye, choline EC20; hits give high values; LV-AA mutant CHT in HEK293 cells | 310,000 compounds, 0.49% hits;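 active = initial fluorescence not abnormally high and integrated response B-score, plate-corrected, over 3 SD above library mean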
# TMEM16A reconf: TMEM16A (mouse) chloride channel inhibition, re-confirmation; shares compounds with ANO1 block; HEK293 TMEM16A/YFP-H148Q, iodide quench fluorescence; ionomycin added to raise cell calcium; inhibition, % at 10 µM; 2,300 compounds, 39% hits; AID 652189;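 active = mean duplicate percent inhibition, scaled so buffer wells are 0 and the reference blocker 100, over three buffer SD above buffer mean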
# HEK293 Ca mobil: calcium mobilization counter-screen hit for TMEM16A inhibitor series | shares compounds with ANO1 block | TMEM16A/YFP HEK293, Fluo4 calcium mobilization | calcium response (% of ionomycin), % at 10 µM | 2,300 compounds, 2% hits | AID 652231;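 active = duplicate-averaged calcium signal over 20% of the ionomycin maximum, relative to buffer baseline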;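 also: each well's signal is peak minus trough fluorescence divided by its pre-addition baseline; 0% = buffer wells and 100% = ionomycin wells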
# YFP-HEK293 quench: acts in parental YFP-HEK293 cells lacking TMEM16A, counter-screen | iodide YFP quench, ionomycin | AID 652233 | shares compounds with ANO1 block | YFP ratio F(max-min)/F0 at 10 µM | 2,300 tested, under 10 active;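 active = yellow fluorescent protein signal ratio exceeding the buffer control mean by over 5 SD of those controls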;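 also: ratio is mean of duplicate wells from kinetic YFP trace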
# ClC-1 inh: rat ClC-1 inhibition, TMEM16A specificity screen; shares compounds with ANO1 block; AID 652236; ratio percent, % at 10 µM; CHO ClC-1-YFP, iodide influx fluorescence quench; iodide control reads 0, buffer control 100; 2,300 tested, under 10 active;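 active = duplicate-mean ratio percent above the mean of iodide-only control wells, which defines zero, plus 5 of their SD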;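 also: higher percent means stronger block of ClC-1 iodide influx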
# Starred values were filed as active, the others as inactive; i = inactive; ? = inconclusive; nt = no result given. Only some compounds are listed: those with a hit (about 3.2% of all), similar ones and a draw of the others.
SMILES,TMEM16A act,CHT inh,ANO1 block,PHOSPHO1 block,HDAC3 inhib,CHT allo act,TMEM16A reconf,HEK293 Ca mobil,YFP-HEK293 quench,ClC-1 inh
Cc1cc(C(=O)CSc2ccc(F)cc2)cc(C)c1OC(=S)N(C)C,i,i,100*,0,4,i,i,i,-1.4,-8
CN(C)c1ccc(NC(=O)/C=C/c2ccccc2Cl)cc1,i,i,i,-4,?,i,nt,nt,nt,nt
CC(=O)c1ccc(NC(=O)Nc2cccc(Cl)c2)cc1,i,i,25*,-2,3,i,54%*,i,-1.1,-27
CC(=O)Nc1cc(NC(C)=O)cc(C(=O)OCC(=O)N2CC(C)OC(C)C2)c1 (centres undefined),i,i,i,-4,3,i,nt,nt,nt,nt
COc1ccc(C(CC(=O)N2CCOCC2)c2c(OC)cc(OC)c3c(-c4ccccc4)cc(=O)oc23)cc1 (centres undefined),i,i,i,13,1,i,nt,nt,nt,nt
CC(=O)c1sc(NC(C)c2ccccc2)nc1C (centres undefined),i,i,i,6,5,i,nt,nt,nt,nt
c1csc(-c2noc(COc3ccc4c(c3)CCCC4)n2)c1,i,i,i,-1,4,i,i,i,-1.2,-13
CCOC(=O)C1(CCCc2ccccc2)CCN(C(=O)CSC)CC1,i,i,i,30,5,i,nt,nt,nt,nt
COc1ccccc1-c1nnc2n1N=C(c1ccc(O)c(O)c1)CS2,i,i,i,-51,13,i,nt,nt,nt,nt
CCCCCN(C(=O)CCC(=O)OC(C)C(=O)c1ccc(CC)cc1)c1c(N)n(CCCC)c(=O)[nH]c1=O (centres undefined),i,nt,nt,nt,nt,nt,nt,nt,nt,nt
CCCCSc1nnc(-c2ccccc2)c2ccccc12,i,i,100*,-6,6,i,i,i,-1.1,-8
O=C(NC(c1ccccc1)c1ccccn1)c1cccc([N+](=O)[O-])c1 (centres undefined),i,i,i,1,-9,i,nt,nt,nt,nt
CC12CC3(C)CC(C)(C1)CC(C(=O)NC1=NCCS1)(C2)C3,i,i,25*,nt,5,i,i,i,-1.1,-4
O=C(N/N=C/c1c[nH]c2ccccc12)C1CC1c1ccccc1 (centres undefined),i,i,25*,-11,9,i,46%*,i,-0.69,-10
O=C(NCC1CCCO1)c1cn(-c2ccccc2)nc1-c1ccccc1 (centres undefined),i,i,i,52,-3,i,nt,nt,nt,nt
CCOC(=O)c1cc(C)n(Cc2cccc(OC)c2OC)c1C,i,i,25*,2,-1,i,29%*,i,-0.9,-14
CN(C)c1ccnc(SCc2ccccc2Cl)c1C#N,i,i,25*,-4,-11,i,i,i,-0.84,-8
O=C(CSc1ncnc2c1oc1ccccc12)N1CCCc2ccccc21,i,i,100*,4,-1,i,28%*,i,-0.8,-8
CCN(CC)CCCCOc1ccccc1OC,i,i,100*,3,2,i,i,i,-1.1,-12
Cc1cccc(NC(=O)C2C(c3ccccc3)C2(Cl)Cl)c1 (centres undefined),i,i,100*,14,5,i,i,i,-0.91,-10
O=C(Nn1c(O)c(C=C2N=c3ccccc3=N2)sc1=S)c1cccc(Cl)c1,i,i,25*,86*,-1,i,i,i,-0.81,-6
COc1ccc(-c2csc(NC(=O)CCNC(=O)c3ccco3)n2)cc1OC,i,nt,nt,nt,-1,nt,nt,nt,nt,nt
Cc1ccc(-c2nc(N/N=C/c3ccccc3[N+](=O)[O-])c3ccccc3n2)cc1,i,i,i,-27,nt,i,nt,nt,nt,nt
CCn1c(=O)cc(OCC(=O)NCCC(C)C)c2ccccc21,i,i,i,6,-3,i,nt,nt,nt,nt
CCCOc1c(OC)cccc1C1CC(=O)Nc2cc3c(cc21)OCO3 (centres undefined),i,i,i,10,4,i,nt,nt,nt,nt
SMILES,TMEM16A act,CHT inh,ANO1 block,PHOSPHO1 block,HDAC3 inhib,CHT allo act,TMEM16A reconf,HEK293 Ca mobil,YFP-HEK293 quench,ClC-1 inh
COc1ccccc1OCCOCCn1cnc2ccccc2c1=O,i,i,i,-31,3,i,nt,nt,nt,nt
Cn1c(C(=O)NCCCN2CCCCCC2)cc2c(=O)n(C)c3ccccc3c21,i,i,i,-10,8,i,nt,nt,nt,nt
CCn1c(COc2ccccc2)nc2ccccc21,i,i,i,-6,-8,i,nt,nt,nt,nt
CN(C)S(=O)(=O)c1cccc(N=C2SCCN2Cc2ccccc2)c1,i,i,100*,40,-3,i,36%*,i,-0.87,-8
CC(C)(NO)/C(=N/O)c1cccs1,i,i,25*,8,5,i,i,i,-1.1,-4
COc1ccccc1C1=NOC(Cn2c(NCC3CCCO3)nc3c2c(=O)n(C)c(=O)n3C)C1 (centres undefined),i,i,i,20,-1,i,i,i,-1,-10
COc1ccc(OCCC(=O)OCC(=O)NC(=O)NC(C)(C)C)cc1,i,i,i,9,-6,i,i,i,-1.2,-12
CC(C)(C)NC(=O)Cn1c(SCC(N)=O)nc2ccccc21,i,i,100*,45,1,i,i,i,-1.1,-8
COc1cc(OC)cc(C(=O)NC(=S)NNC(=O)Cc2cccs2)c1,i,i,i,-24,2,i,nt,nt,nt,nt
COc1ccc(N=Cc2c(O)n(-c3ccc(OC)cc3)c(=O)c3ccccc23)cc1,i,i,i,-18,4,i,nt,nt,nt,nt
N#CC1=C(N)NC(SCC(=O)c2ccc(Cl)cc2)=C(C#N)C12CCCC2,i,i,100*,45,4,i,i,i,-1.1,-6
O=C(Nc1ccccc1F)C(=O)c1cn(CC(=O)N2CCCCC2)c2ccccc12,i,i,i,-5,0,i,nt,nt,nt,nt
